# Laboratory results taken from PubChem BioAssay (NCATS).
# Several values for one entry are separate records, joined by “and”; a condition that tells them apart may be missing. Equal entries are not always repeated. Results filed as inconclusive are left out. Activity calls are given as the source filed them. Calls follow the shape of the full dose curve.
# Assay: qHTS Assay for Lipid Storage Modulators (AID 1519); as to activity change, negative = inhibition: % is scaled to controls: 0 for no effect and ±100 for the full control effect
# Settings: Drosophila S3 cells, BODIPY lipid droplet/cell ratio, laser cytometry, cells loaded with oleic acid
# Source text: NIH Molecular Libraries Probe Production Centers Network [MLPCN]
# NIH Chemical Genomics Center [NCGC]
# Assay Submitter (PI): Beller, Mathias; Max-Planck-Institut fur Biophysikalische Chemie
# NCGC Assay Overview: Storing lipids as a reservoir for energy or the anabolism of elementary metabolites is a common feature of probably all cells and is conserved from bacteria to humans. The universal cellular lipid storage organelle is the so-called lipid storage droplet (LD). Although ubiquitous, LDs share a simple structure composed of a hydrophobic core that harbors the storage lipids, which is shielded by a droplet-specific phospholipid monolayer to which proteins are attached. The current model of LD biogenesis involves an incorporation of the lipid core into the membrane leaflets of the endoplasmic reticulum (ER) followed by a subsequent budding-like maturation of a LD, which ultimately pinches off. Once released, LD volume can increase by localized lipogenesis or fusion of existing droplets. Storage lipids are re-mobilized enzymatically by lipase activity. Lipase regulation in the adipocyte is heavily studied and involves multiple components including catecholamine signaling, the LD-associated proteins Perilipin and comparative gene identification-58 (CGI-58) and at least two lipases named hormone sensitive lipase (HSL) and adipocyte triglyceride lipase (ATGL). LD regulation outside of the adipocyte is poorly understood and only few components are known. However, there is an urgent need to learn more about ectopic fat depots as mislocalized storage of lipids, for example in the liver or muscle, is an eminent health problem associated with insulin resistance or the metabolic syndrome. We developed a laser-scanning cytometer assay to enable 1,536-well screening and combined the results of the small molecules screen with an RNAi database based on lipid storage.
# NCGC Assay Protocol Summary:
# We dispensed 4 uL of cells at 1.25 x 10^6 cells/mL into LoBase Aurora COC 1,536-well plates (black walled, clear bottom) with a bottle-valve solenoid-based dispenser (Aurora) to obtain 5,000 cells/well. Triacsin C (Sigma-Aldrich T-4540), an inhibitor of long-chain fatty acyl CoA synthetase that blocks synthesis of triglycerides, was used as a positive control for lipid under-storage. A total of 23 nL of compound solution of different concentrations were transferred to the assay plates using a Kalypsys pin tool equipped with a 1,536-pin array containing 10-nL slotted pins (FP1S10, 0.457-mm diameter, 50.8 mm long; V&P Scientific). One microliter of oleic acid (400 uM) was added, and the plate was lidded with stainless steel rubber gasket lined lids containing pinholes. […] Fluorescence was detected by excitation of the fluorophores with a 488-nm laser on an Acumen Explorer (TTP Lab Tech). The total intensity in channel 1 (500-530 nm) reflected lipid droplet accumulation. […] The ratio of the total intensity in PMT channel 1 over total intensity of channel 3 was also calculated. Percent activity was computed relative to an internal control (100% inhibited lipid droplet deposition due to the presence of 20 uM Triacsin C), which was added to 32 wells/plate.
# [1] = measured here: cell count channel max response
# [2] = measured here: lipid channel max response
SMILES,"activity change, negative = inhibition (at 25.7 µM (top of the series))",max response [1],max response [2],"activity change, negative = inhibition (at 57.5 µM (top of the series))"
COC(=O)[C@@H]1[C@@H]2C[C@H]3c4[nH]c5ccccc5c4CCN3C[C@@H]2CC[C@@H]1O,1.23% (inactive) and -2.04% (inactive) and -1.29% (inactive),-5.31% and -9.47% and 16%,-5.26% and -13% and 13.4%,–
CO[C@@]12C[C@@H](COC(=O)c3cncc(Br)c3)CN(C)[C@H]1Cc1cn(C)c3cccc2c13,-0.393% (inactive),-7.54%,-4.61%,–
CCCCC(=O)N(Cc1ccc(-c2ccccc2-c2nn[nH]n2)cc1)C(C(=O)O)C(C)C (configuration not stated),–,7.79%,4.86%,-6.27% (inactive)
CC[C@@](N)(C(=O)O)c1ccc(C(=O)O)cc1,–,-11.5%,-11.5%,2.13% (inactive)
O=C1c2ccc(O)c(O)c2C(=O)c2c(O)ccc(O)c21,–,-10.7%,-3.59%,6.47% (inactive)
NC(N)=NCCC[C@@H](N)C(=O)O,–,-17.8%,-21.4%,-2.14% (inactive)
Cc1ccccc1N=C(N)Nc1ccccc1C,–,2.46%,7.24%,3.82% (inactive)
COc1ccccc1N1CCN(CCCCN2C(=O)CCC2=O)CC1,–,-1.96%,-4.4%,-4.36% (inactive)
CN(CCc1ccc(Cl)c(Cl)c1)CCN1CCCC1,–,22.4%,15.8%,-5.91% (inactive)
COc1cc(/C=C/C(=O)O)ccc1O,–,5.04%,17.5%,8.29% (inactive)
Cn1cnc2c(NC3CCCC3)ncnc21,–,-17.7%,-21%,-0.311% (inactive)
C[C@H](NC[C@H](O)CP(=O)(O)CC1CCCCC1)c1ccc(Cl)c(Cl)c1,–,9.04%,17.2%,4.93% (inactive)
O=C(O)[C@H]1CN[C@H](C(=O)O)C1,–,-9.77%,-9.55%,1.7% (inactive)
COc1ccc2c(c1)CCC1[C@@H]2CCC2(C)[C@@H](NCCCCCCN3C(=O)C=CC3=O)CC[C@@H]12 (some centres not stated),–,16.2%,8.52%,-5.78% (inactive)
